# The list is not random: actives were taken first. Their share in the collection is about 2.3%.
# ALOX12 inh: Primary qHTS assay for inhibitors of human arachidonate 12S-lipoxygenase (ALOX12): Round 2; Polyunsaturated fatty acid lipoxygenase ALOX12 (Homo sapiens), P18054; purified 12hLO, xylenol orange hydroperoxide absorbance; Potency, µM (highest dose often 108 µM), inactives show at the top dose activity change, negative = inhibition, most hits filed as inhibitors; 580,000 compounds, 1.1% hits; further: on the % scale 0 is the no-effect control and ±100 the full control effect
#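 Hydroperoxide product was detected by ferrous iron/xylenol orange as the 573 to 405 nm absorbance ratio. Arachidonic acid at 40 uM (final) was turned over for 30 min at room temperature by 150 nM human 12hLO, pH 7.0 Hepes buffer, after 15 min compound preincubation.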
# GLP-1R inv ag: qHTS of GLP-1 Receptor Inverse Agonists (Inhibition Mode); Glucagon-like peptide 1 receptor (Homo sapiens), P43220; HEK293 GLP-1R CRE-luciferase, luminescence, 24 h; GLP-1R form is constitutively active; Potency, µM (doses to about 38.3 µM), for the others: top-dose activity change, negative = inhibition, usual class: inhibitors; 410,000 compounds, 1.6% hits; AID 624417, 2012; further: on the % scale 0 is the no-effect control and ±100 the full control effect; nearly all actives have a fitted effect of over 55% in size
# Target sequence (P43220 whole entry, looked up): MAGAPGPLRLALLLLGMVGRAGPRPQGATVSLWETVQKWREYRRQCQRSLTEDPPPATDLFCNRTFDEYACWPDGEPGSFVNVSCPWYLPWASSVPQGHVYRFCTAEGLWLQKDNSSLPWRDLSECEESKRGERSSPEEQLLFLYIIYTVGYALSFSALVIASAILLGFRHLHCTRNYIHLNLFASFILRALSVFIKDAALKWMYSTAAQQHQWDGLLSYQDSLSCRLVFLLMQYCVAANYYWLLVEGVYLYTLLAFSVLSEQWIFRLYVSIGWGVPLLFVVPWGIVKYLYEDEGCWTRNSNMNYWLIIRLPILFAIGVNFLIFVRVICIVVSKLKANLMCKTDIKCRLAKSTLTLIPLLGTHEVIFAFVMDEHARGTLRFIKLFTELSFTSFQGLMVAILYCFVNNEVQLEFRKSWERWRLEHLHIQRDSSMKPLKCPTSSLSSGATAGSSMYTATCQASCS
#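 Readout was luciferase luminescence, measured 12 min after detection reagent at room temperature. Beforehand, GLP-1R reporter HEK293 cells had sat 12 h, then received compounds for 24 hr at 37 deg C.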
# GLP1R ag: qHTS of GLP-1 Receptor Agonists. Glucagon-like peptide 1 receptor (Homo sapiens), P43220. HEK293 GLP-1R CRE-luciferase, luminescence, 4-6 h; cells express a hypersensitive GLP-1R form. Potency, µM (highest dose often 45.6 µM), for inactives: top-dose activation, actives largely listed as activators. 380,000 compounds, 0.007% hits; further: % of control where 0% means no effect
# PTHR1 agonist: qHTS for PTHR1 Agonists: Primary Screen; AID 743266, 2014; Potency, µM (series often up to 115 µM), for the others: at the highest dose activation, most hits filed as activators; Parathyroid hormone/parathyroid hormone-related peptide receptor (Homo sapiens), Q03431; HEK293 GP2 PTHR1 cells, GloSensor cAMP luminescence, 1 h; 410,000 compounds, 0.075% hits; further: nearly all actives have a fitted effect of over 55% in size
#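 HEK-293-derived GP2 cells expressing PTHR1 and a GloSensor cAMP reporter, 3,000/well, plated overnight, given luciferin plus IBMX (each 0.5 mM as added) for 1 h at 37 °C, then compound for 1 h at 37 °C. Luminescence was read after 15 min at room temperature.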
# Glioma ERSR ind: qHTS for Inducers of the Endoplasmic Reticulum Stress Response (ERSR) in Human Glioma: qHTS; U87-MG GRP78 promoter luciferase reporter, 16 h; 420,000 compounds, 0.02% hits; Potency, µM, without a hit: at the top dose activation, actives largely listed as activators; further: series mostly up to about 76 µM; % of control where 0% means no effect; nearly all actives have a fitted effect of over 35% in size
#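 Stably transfected U87-MG glioma cells carrying a GRP78-based luciferase sensor; 16 h compound incubation. Luminescence end-point read 10 min after Bright-Glo addition at room temperature.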
# GLS inhibitor: qHTS for Inhibitors of Glutaminase (GLS); Glutaminase kidney isoform, mitochondrial (Homo sapiens), O94925; GLS enzymatic activity, qHTS titration; Potency, µM (highest dose often 45.5 µM), without a hit: at the top dose activity change, negative = inhibition, hits mostly inhibitors; 410,000 compounds, 0.21% hits; AID 624170, 2012; further: on the % scale 0 is the no-effect control and ±100 the full control effect
#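 hKGA in 45 mM KH2PO4 pH 8.2, 0.02% Tween-20 with pin-transferred compounds; 1 mM L-glutamine (stock) plus glutamate oxidase/HRP/Amplex Red coupling added. Fluorescence read initially and after 30 min at RT.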
# An asterisk follows results filed as active; i = inactive; u = inconclusive; x = no result shown; [ ] = dose if it differs, or a comment. The call rests on the fitted dose curve; in most records, active means well fitted curve in the direction sought with a large enough effect; inconclusive means small, poorly fitted or top-dose-only effect, or another doubt; inactive means no such curve, though single readings can be large; an effect the other way counts as inactive or inconclusive. Potency means the concentration at half of the fitted maximal effect.
SMILES,ALOX12 inh,GLP-1R inv ag,GLP1R ag,PTHR1 agonist,Glioma ERSR ind,GLS inhibitor
Oc1ccccc1-c1nc2ccccc2nc1-c1ccccc1,4%,11µM*,24%,-3%,-4%,1%
Cc1nc(N2CCC(C)CC2)c2nnn(Cc3ccccc3)c2n1,80%,10µM*,21%,-11%[57.5 µM],-5%,9%
CCNC(=S)N/N=C(\C)c1ccc2c(c1)OCCO2,u,u,2%,i,11%,-12%
CCc1c(C)sc(NC(=O)c2c(F)cccc2F)c1C#N,-7%,x,x,x,x,x
C=CCOc1ccc(C(c2c(C(=O)O)[nH]c3ccccc23)c2c(C(=O)O)[nH]c3ccccc23)cc1,28µM*,19%,-2%,i,-5%,81%
COC(=O)CNC(=O)Cn1cc(C(C)=O)c2ccccc21,13%,x,x,x,x,x
O=C(N[C@@H]1CN(Cc2ccc(F)cc2F)C[C@H]1CO)c1ccccc1,28µM*,x,x,x,x,x
Cc1cccc(NC(=O)NC2CCSc3ccccc32)c1 (configuration not stated),-25%,x,x,x,x,x
Cc1cc(C(=O)NC(C)c2ccc3c(c2)OCO3)cs1 (configuration not stated),18%,-13%,7%,-1%,1%,15%
CCN1CCN(c2ncc3c(n2)CCN(Cc2ccc(Br)s2)C3)CC1,u,3.2µM*,x,14%,-3%,5%
Cc1ccccc1CCNC(=O)c1ccc2c(c1)c(C)c(C)n2Cc1ccccc1,-11%,10µM*,x,15%,-3%,-14%
Clc1ccc(CN2CCc3c([nH]c4ccccc34)C2)cc1Cl,u,4µM*,-10%,-2%,u,-15%
Cc1ccc(-c2cc(-c3ccc(Cl)cc3)c(C#N)c(N)n2)o1,u,-11%,0%,16%,-3%,13%
Cc1cc(F)ccc1S(=O)(=O)Nc1ccccc1C(=O)Nc1ccccc1-c1nc2ccccc2[nH]1,x,6.3µM*,-20%,-32%,-1%,3%
O=C(CSc1ccc2ccccc2c1)NCCc1ccc(O)c(O)c1,u,35%,12%,-38%,u,1.4µM*
Cc1ccc(C)c(N2CCN(CC3CCCCC3)CC2)c1,4.5µM*,-30%,-16%,-35%,1%,4%
COc1cccc(C(=O)NCC(c2cccs2)N2CCc3ccccc32)c1 (configuration not stated),u,u,5%,-19%,-4%,17%
CCCCCC1CCC(c2ccc(-c3ccc(OCCC)cc3F)nc2)CC1 (configuration not stated),24%,x,x,x,x,x
COc1cccc(NC(=O)NCCC2=CCCCC2)c1,-2%,u,10%,-38%,9%,-13%
CCc1ccc2c(CN3CCc4cc(S(N)(=O)=O)ccc43)cc(=O)oc2c1,14µM*,x,x,x,x,x
O=C(C(=Cc1ccc(F)cc1)c1ccccc1)c1ccc(O)cc1,u,u,-6%,-20%,1%,11µM*
Cc1ccc(C)c(OCCCOc2ccc(Cl)cc2/C=N/NC(N)=O)c1,-8%,x,x,x,x,x
COc1cc(/C=C(/C#N)c2ccccn2)ccc1OCc1cccc(C(F)(F)F)c1,6.3µM*,x,x,x,x,x
Cc1ccc(C=O)n1-c1ccncc1,-4%,x,x,x,x,x
COc1ccc(-n2c3c(cc(C(=O)NNc4ccccc4)c2=O)C(=O)CC(C)(C)C3)cc1,-29%,1µM*,12%,i,-3%,0%
SMILES,ALOX12 inh,GLP-1R inv ag,GLP1R ag,PTHR1 agonist,Glioma ERSR ind,GLS inhibitor
CCOC(=O)c1ccc(NC(=O)CNC(=O)C23CC4CC(CC(C4)C2)C3)cc1,19%,0%,8%,u,-2%,4%
CNC(=O)C1(N2CCC[C@H]2C(=O)NCCOC)CCOCC1,10µM*,x,x,x,x,x
c1ccc(Oc2nc(Oc3ccccc3)nc(N3CCOCC3)n2)cc1,15%,7.9µM*,-1%,-38%,-4%,1%
N#CCSc1ccccc1C(=O)Nc1ccc2c(c1)CCC2,1.1µM*,x,x,x,x,x
COc1ccc(NC(=O)C(C)Oc2ccc(C)c(C)c2)c2cccnc12 (configuration not stated),-9%,x,x,x,x,x
O=C(c1ccccc1)C1N=NCC1c1ccc(Cl)cc1 (configuration not stated),-16%,10µM*,17%,-15%,-4%,-4%
Cn1c(N)c(-c2csc(NC3CC3)n2)c(=O)n(C)c1=O,7.9µM*,x,x,x,x,x
CC(=O)N1CCC2(CC1)NC(=O)N(c1ccccc1)N2,u,u,-1%,i,-9%,-4%
Cc1cccc(Nc2nc(N)nc(CCl)n2)c1C,80%,5µM*,31%,i,8%,0%
O=C(NC(=S)N1CCN(c2ccc(Cl)cc2[N+](=O)[O-])CC1)c1ccco1,-12%,-17%,0%,-1%,-1%,-17%
COc1ccc(N2CCN(CCNC(=O)Nc3ccc(C)c(Cl)c3)CC2)cc1,14%,2.8µM*,0%,-64%,-2%,6%
Cc1oc2c(O)c(O)ccc2c(=O)c1-c1ccccc1,u,24%,-5%,i,2%,1%
O=C(Nc1ccc(S(=O)(=O)N2CCCCC2c2cccnc2)cc1)c1ccc(Br)cc1 (configuration not stated),-11%,10µM*,x,-5%,-6%,2%
O=C(NCc1ccc2c(c1)OCO2)C1CN(c2ccc(F)cc2)C(=O)N1 (configuration not stated),54%,x,x,x,x,x
CCOc1cc(/C=C2\CN(C)C/C(=C\c3ccc(O)c(OCC)c3)C2=O)ccc1O,u,u,-6%,-27%,-18%,-3%
O=C(c1cc(C2CC2)nn1-c1ccccc1)N1CCN(Cc2ccccc2F)CC1,9%,8.9µM*,0%,-1%,1%,0%

# High-throughput results as filed in PubChem.
